Source: paper PMC5540273 (PLoS ONE, 2017)

These molecules were tested on LIMK1. Conditions: concentration: 1 μM, replicates: in singlicate; n = 1.
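Further: KINOMEscan kinase panel screen.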

SMILES	%Inh
CCn1c(-c2ccoc2)nc2cnccc21 [SB-733887]	10%
Nc1nc(-c2ccccc2F)c(-c2ccnc3ccccc23)s1 [GW560459]	1%
COc1cc(Nc2ccnc3ccc(C(F)(F)F)cc23)cc(OC)c1OC [GW577382]	18%
COC(=O)c1c(-c2ccccc2)c2cc(Br)ccc2c(=O)n1Cc1ccc(S(C)(=O)=O)cc1	0%
O=C(Nc1n[nH]c2nc(-c3ccccc3)c(Cl)cc12)C1CC1 [SB-734909]	9%
Nc1nc(N)c2nc(-c3ccccc3)[nH]c2n1 [SKF-12778]	0%
Cc1c(Cn2c(C)nn3c(=O)cc(N4CCO[C@H](C)C4)nc23)cccc1C(F)(F)F [GSK2373690]	5%
COc1cccc(C2=C(Nc3cccc(C(=O)O)c3)C(=O)NC2=O)c1 [SB-390770]	0%
CCCNC(=O)Nc1ccc(Oc2ncnc3ccn(C)c23)cc1	0%
Cc1ccc(-c2ccc3c(ccc4sc5c(c43)NC[C@@H](C)N=C5N(C)C)n2)cn1	0%
CN1C(=O)C(Nc2cc(Cl)c(O)c(Cl)c2)=C(c2ccc(Cl)cc2)C1=O [SB-404321]	0%
COc1cc(Nc2nccc(N3CCC(NC(=O)C4COc5ccccc5O4)C3)n2)cc(OC)c1OC (centres unmarked) [GSK1379761]	0%
COc1ccc(-c2coc3ccc(-c4nnc(SCc5cccc(C#N)c5)o4)cc23)cc1	26%
COc1cc(Nc2nccc(N3CCC(NC(=O)C(C)c4ccc(Cl)cc4)C3)n2)cc(OC)c1OC (centres unmarked) [GSK1379757]	1%
COC(=O)c1c(-c2ccccc2)c2cc(Br)ccc2c(=O)n1Cc1ccc(NC(=O)CCC(=O)O)cc1	0%
COc1cccc(-n2cnc3c(N)ncnc32)c1 [SKF-97416]	0%
O=C(NCc1cccs1)c1cc(C(=O)c2c(Cl)cccc2Cl)c[nH]1 [GW823670]	6%
C[C@@H]1CC[C@H](C(=O)NC2CCCCC2)CN1c1cc(-c2ccc3c(N)n[nH]c3c2)nc(N)n1 [GSK2291363]	0%
Cc1nnc(-c2ccc3ncn(-c4ccc(S(C)=O)cc4)c3c2)o1 (centres unmarked)	19%

SMILES	%Inh
O=C1NC(=O)C(c2ccccc2)=C1Nc1cccc(O)c1 [SB-390534]	0%
COc1ccc(-c2cc3c(C)nc(N)nc3n([C@H]3CC[C@H](OCCO)CC3)c2=O)cn1	13%
Cc1nnc(-c2ccc(C)c(-c3ccc(C(=O)O)cc3)c2)o1 [GW608005]	4%
Cc1cccc(-c2cc(-c3c[nH]nc3-c3ccccn3)ccn2)c1 [GW679395]	0%
Nc1ncnc2c1ncn2-c1ccc(Cl)cc1 [AH2635]	0%
Cl.NS(=O)(=O)c1cccc(Nc2cc(-c3ccc(F)cc3)n[nH]2)c1 [GW824645]	0%
Fc1cccc(CSc2nnc(-c3ccc4c(c3)CCO4)o2)c1	0%
CCC(=O)c1c(-c2ccccc2)c2cc(Cl)ccc2c(=O)n1Cc1cc(S(C)(=O)=O)n(CC(N)=O)n1	0%
FC(F)(F)c1ccc(-c2ncn(CCCN3CCOCC3)c2-c2ccncc2)cc1 [SB-217780]	0%
Cc1ccc(Oc2ccc(Nc3ncnc4cc[nH]c34)cc2C)cn1	4%
Cc1cccc(-c2nc(Nc3ccc4c(cnn4C)c3)c3ccccc3n2)n1 [GW876731]	0%
O=C(NCCNc1ccnc(Nc2ccc(F)cc2)n1)Nc1ccc2c(c1)OCO2 [GSK1379882]	0%
Nc1ncnc2c1ncn2-c1cccc(F)c1 [SKF-97560]	20%
Cc1nc(N(C)[C@H]2CN(C(=O)CC#N)CC[C@H]2C)c2cc[nH]c2n1	0%
CCC(=O)c1c(-c2ccccc2)c2cc(Cl)ccc2c(=O)n1Cc1ccc(C(=O)O)cc1	2%
COc1cc2ncn(-c3cc(OCCCc4ccccc4)c(C(N)=O)s3)c2cc1OC [GSK205189]	0%
CCCC(=O)Nc1n[nH]c2ncc(-c3cccc4ccccc34)cc12 [SB-642057]	9%
CN(C)c1cc(-c2ccc3c(N)n[nH]c3c2)nc(N)n1 [GSK2219329]	0%

The molecules below were run on LIMK2. Conditions: concentration: 1 μM, replicates: in singlicate; n = 1.

SMILES	%Inh
CCn1c(-c2ccoc2)nc2cnccc21 [SB-733887]	6%
Nc1nc(-c2ccccc2F)c(-c2ccnc3ccccc23)s1 [GW560459]	0%
COc1cc(Nc2ccnc3ccc(C(F)(F)F)cc23)cc(OC)c1OC [GW577382]	0%
COC(=O)c1c(-c2ccccc2)c2cc(Br)ccc2c(=O)n1Cc1ccc(S(C)(=O)=O)cc1	0%
O=C(Nc1n[nH]c2nc(-c3ccccc3)c(Cl)cc12)C1CC1 [SB-734909]	12%
Nc1nc(N)c2nc(-c3ccccc3)[nH]c2n1 [SKF-12778]	3%
Cc1c(Cn2c(C)nn3c(=O)cc(N4CCO[C@H](C)C4)nc23)cccc1C(F)(F)F [GSK2373690]	0%
COc1cccc(C2=C(Nc3cccc(C(=O)O)c3)C(=O)NC2=O)c1 [SB-390770]	10%
CCCNC(=O)Nc1ccc(Oc2ncnc3ccn(C)c23)cc1	0%
Cc1ccc(-c2ccc3c(ccc4sc5c(c43)NC[C@@H](C)N=C5N(C)C)n2)cn1	0%
CN1C(=O)C(Nc2cc(Cl)c(O)c(Cl)c2)=C(c2ccc(Cl)cc2)C1=O [SB-404321]	0%
COc1cc(Nc2nccc(N3CCC(NC(=O)C4COc5ccccc5O4)C3)n2)cc(OC)c1OC (centres unmarked) [GSK1379761]	4%
COc1ccc(-c2coc3ccc(-c4nnc(SCc5cccc(C#N)c5)o4)cc23)cc1	0%
COc1cc(Nc2nccc(N3CCC(NC(=O)C(C)c4ccc(Cl)cc4)C3)n2)cc(OC)c1OC (centres unmarked) [GSK1379757]	22%
COC(=O)c1c(-c2ccccc2)c2cc(Br)ccc2c(=O)n1Cc1ccc(NC(=O)CCC(=O)O)cc1	0%
COc1cccc(-n2cnc3c(N)ncnc32)c1 [SKF-97416]	7%
O=C(NCc1cccs1)c1cc(C(=O)c2c(Cl)cccc2Cl)c[nH]1 [GW823670]	0%
C[C@@H]1CC[C@H](C(=O)NC2CCCCC2)CN1c1cc(-c2ccc3c(N)n[nH]c3c2)nc(N)n1 [GSK2291363]	11%
Cc1nnc(-c2ccc3ncn(-c4ccc(S(C)=O)cc4)c3c2)o1 (centres unmarked)	6%

SMILES	%Inh
O=C1NC(=O)C(c2ccccc2)=C1Nc1cccc(O)c1 [SB-390534]	0%
COc1ccc(-c2cc3c(C)nc(N)nc3n([C@H]3CC[C@H](OCCO)CC3)c2=O)cn1	0%
Cc1nnc(-c2ccc(C)c(-c3ccc(C(=O)O)cc3)c2)o1 [GW608005]	0%
Cc1cccc(-c2cc(-c3c[nH]nc3-c3ccccn3)ccn2)c1 [GW679395]	13%
Nc1ncnc2c1ncn2-c1ccc(Cl)cc1 [AH2635]	6%
Cl.NS(=O)(=O)c1cccc(Nc2cc(-c3ccc(F)cc3)n[nH]2)c1 [GW824645]	0%
Fc1cccc(CSc2nnc(-c3ccc4c(c3)CCO4)o2)c1	0%
CCC(=O)c1c(-c2ccccc2)c2cc(Cl)ccc2c(=O)n1Cc1cc(S(C)(=O)=O)n(CC(N)=O)n1	0%
FC(F)(F)c1ccc(-c2ncn(CCCN3CCOCC3)c2-c2ccncc2)cc1 [SB-217780]	0%
Cc1ccc(Oc2ccc(Nc3ncnc4cc[nH]c34)cc2C)cn1	0%
Cc1cccc(-c2nc(Nc3ccc4c(cnn4C)c3)c3ccccc3n2)n1 [GW876731]	0%
O=C(NCCNc1ccnc(Nc2ccc(F)cc2)n1)Nc1ccc2c(c1)OCO2 [GSK1379882]	0%
Nc1ncnc2c1ncn2-c1cccc(F)c1 [SKF-97560]	22%
Cc1nc(N(C)[C@H]2CN(C(=O)CC#N)CC[C@H]2C)c2cc[nH]c2n1	16%
CCC(=O)c1c(-c2ccccc2)c2cc(Cl)ccc2c(=O)n1Cc1ccc(C(=O)O)cc1	0%
COc1cc2ncn(-c3cc(OCCCc4ccccc4)c(C(N)=O)s3)c2cc1OC [GSK205189]	0%
CCCC(=O)Nc1n[nH]c2ncc(-c3cccc4ccccc34)cc12 [SB-642057]	0%
CN(C)c1cc(-c2ccc3c(N)n[nH]c3c2)nc(N)n1 [GSK2219329]	14%
